This passage reports inhibition results from PubChem BioAssay AID504523 (Broad Institute, 2011).

Screen size: about 340,000 compounds; about 490 (0.14%) were called active. The list comes from a sample in which actives are over-represented; it also holds similar structures and randomly drawn compounds. A number with no mark means an inactive call. No stated cut-off is given here; in the data, active means inhibition above about 12%; inconclusive means no clear call, values can overlap the other calls; inactive means below about 7.3%.

As a reminder, the inhibition is the drop in the measured response relative to a control, in per cent.

In the assay the target is Kelch-like ECH-associated protein 1 (Homo sapiens) (UniProt Q14145). The assay is described as follows: disruptors of Keap1 binding to Nrf2 – biochemical, fluorescence polarization, single point, primary screen (AID 504523).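 Further: human Keap1 Kelch domain with fluorescein labeled Nrf2 9mer peptide probe; 0% = neutral control wells and 100% = peptide positive control; higher means more block of Keap1 binding to Nrf2 peptide.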 The settings on record: Keap1 Kelch-Nrf2 peptide fluorescence polarization, 1536-well; at 9.4 µM; active compounds read high. On the technique in general: Polarisation of emitted light reports the rotation of a fluorescent probe.
Kelch-like ECH-associated protein 1 (Homo sapiens), sequence (Q14145 whole entry, looked up, the tested form may be a part): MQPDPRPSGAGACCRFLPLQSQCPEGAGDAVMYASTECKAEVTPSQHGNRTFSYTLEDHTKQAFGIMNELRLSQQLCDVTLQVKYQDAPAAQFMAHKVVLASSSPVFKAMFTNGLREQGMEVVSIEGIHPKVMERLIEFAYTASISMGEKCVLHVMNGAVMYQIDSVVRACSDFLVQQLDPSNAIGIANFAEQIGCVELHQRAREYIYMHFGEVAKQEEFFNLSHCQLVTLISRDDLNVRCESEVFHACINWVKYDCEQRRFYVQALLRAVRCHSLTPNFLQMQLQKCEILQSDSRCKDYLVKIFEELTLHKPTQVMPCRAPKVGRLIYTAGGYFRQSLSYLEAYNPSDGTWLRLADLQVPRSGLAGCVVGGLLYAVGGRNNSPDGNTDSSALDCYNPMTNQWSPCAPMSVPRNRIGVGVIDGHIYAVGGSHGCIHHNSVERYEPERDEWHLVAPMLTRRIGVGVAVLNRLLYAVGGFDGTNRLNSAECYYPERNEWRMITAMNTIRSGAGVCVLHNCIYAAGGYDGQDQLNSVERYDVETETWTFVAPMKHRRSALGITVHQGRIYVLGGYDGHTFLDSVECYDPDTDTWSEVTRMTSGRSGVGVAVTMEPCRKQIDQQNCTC
`CN(C)C(=S)N=c1ssc(=S)n1Cc1ccco1`: the inhibition was -0.0433%. Consider `COc1ccc(Cl)cc1NC(=O)CN(C)C(=O)c1ccc2n[nH]nc2c1`, for which the inhibition was 0.863%. On to `CCCC1OC23CCCCC2C(C#N)(C#N)C1(C#N)C(=N)O3` (stereo not given), for which the inhibition was 20.6% (active). For the molecule `CCOC(=O)C1(Cc2ccc(Cl)cc2)CCN(C(=O)C2=NNC(=O)CC2)CC1`, the inhibition was 0.91%. To `Cc1nc2ccccn2c1C(=O)NN=C1CCN(C)CC1` belongs -3.6%; to `COc1ccc(C2C(C#N)=C(N)Oc3cc(N)ccc32)cc1OC` (stereo not given), -3.33%; to `COC(=O)/C=C\C(=O)Nc1cccc([N+](=O)[O-])c1`, 8.41%. As to `O=S(=O)(Nc1ccccc1)c1ccc(NS(=O)(=O)c2cccs2)cc1`, the inhibition is -1.45%. Turning to `CC(=O)NS(=O)(=O)c1ccc2c(c1)Cc1cc(S(=O)(=O)NC(C)=O)ccc1-2`, the inhibition was -4.15%. As for `C=CCn1c(SCc2cccc(F)c2)nc2cc(C(=O)N3CCC(C(N)=O)CC3)ccc2c1=O`, the inhibition is -4.14%.

In the case of `CCOc1ccc(S(=O)(=O)N2CCC(C(=O)OCc3ccc(OC)cc3)CC2)cc1`, the inhibition is -2.62%. As to `CC(C(=O)O)N1C(=O)c2cccc3cccc1c23` (stereo not given), the inhibition was -0.759%. With `CC(C)C(NS(=O)(=O)c1cccs1)C(=O)Nc1nc(C(C)(C)C)cs1` (stereo not given), the inhibition was 1.11%. To `CC(=O)Nc1ccc(S(=O)(=O)NNC(=O)CCc2ccccc2)cc1` belongs -9.19%; to `CC1(C)C(C=C(Cl)Cl)C1C(=O)NC(O)C(=O)c1ccccc1` (stereo not given), 1.65%; to `CN(Cc1nc2ccccc2c(=O)[nH]1)Cc1cc(=O)oc2ccc3ccccc3c12`, -4.19%.

As for `CC1(C)CC(=O)C(N=Nc2c(F)cccc2F)=C(O)C1`, the inhibition is 37.8% (active). To `CC1=NNC(=O)C1CC(=O)N/N=C/c1ccncc1` (stereo not given) belongs 2.78%; to `O=C(/C=C/c1cc2c(cc1Br)OCO2)NCc1ccc(Cl)cc1`, -0.718%; to `COC(=O)c1ccc(-c2noc(CN(Cc3ccccn3)CC3CCCO3)n2)cc1` (stereo not given), -1.93%.

For the molecule `CCN1CC=C2C(C#N)=C(N)C(C#N)(C#N)[C@H](c3ccoc3)[C@H]2C1`, the inhibition is 26.5% (active). For `CC(C)C[C@H](NC(=O)C1CCC(CNC(=O)[C@@H]2CCCN2C(=O)OC(C)(C)C)CC1)C(=O)O` (stereo not given in full), the inhibition is 0.427%.

With `COc1ccc(/C=N/Nc2ncnc3sc4c(c23)CCCC4)cc1O`, the inhibition is -9.16%. In the case of `CCN1CCC(O)(/C=C/c2ccc(C)cc2)C(C(=O)/C=C/c2ccc(C)cc2)C1` (stereo not given), the inhibition is -56.9%. Consider `CC1(C)Cc2ccccc2-c2nnc(-c3cccc(O)c3)n21`, for which the inhibition was -0.455%.

For the molecule `CN(C)c1ccc(C(=S)N2CCN(C(=S)Nc3ccc(Cl)cc3)CC2)cc1`, the inhibition was 1.08%. To `CCN(CC)CCCC(C)n1c2nc(=O)[nH]c(=O)c-2nc2cc(Cl)ccc21` (stereo not given) belongs 152% (active); to `O=C1C(=O)N(CCN2CCOCC2)C(c2ccccn2)/C1=C(/O)c1ccc(Cl)cc1` (stereo not given), -6.66%. For the molecule `Cc1ccc2c(c1)N(CC(=O)N1CCC(C)CC1)C(=O)c1cccnc1O2`, the inhibition is -0.762%.

Regarding `COC1=CC(=O)OC(C)(c2ccccc2)C1` (stereo not given), the inhibition was 1.18%. For `OCCC1CN(Cc2cccc(O)c2)CCN1CCc1ccccc1` (stereo not given), the inhibition is -6.53%. In the case of `O=C(CCc1ccccc1)NNc1ccc(F)cc1`, the inhibition is 12.6% (active). On to `O=C1CCCCC1Sc1ccc(Cl)cc1[N+](=O)[O-]` (stereo not given), for which the inhibition is 1.45%. Consider `Oc1ccc(-c2nc3ccccc3nc2-c2ccc(O)cc2O)c(O)c1`, for which the inhibition is 5.29%. On to `Cc1nc2ccccc2n1C(=O)N1CCOCC1`, for which the inhibition is -5.92%.

For `O=C1CC(C(F)(F)C(F)(F)C(F)(F)C(F)(F)F)=Nc2ccccc2N1`, the inhibition is -1.59%.

Take `CCCC(=O)Nc1ccc(C(=O)NCCCn2ccnc2)cc1`: the inhibition was 6% (active).

On to `O=C(CNCc1ccco1)Nc1cc(S(=O)(=O)N2CCOCC2)ccc1N1CCCC1`, for which the inhibition was -2.82%. Take `CC(C)(O)C#Cc1ncc(C(F)(F)F)cc1Cl`: the inhibition is 2.69%. To `O=C1CC(Cc2ccc(Cl)cc2)C(=O)N1c1cc(Cl)ccn1` (stereo not given) belongs 40.7% (active); to `C=C(C)C1CC=C(C)/C(=N\NC(=O)CNc2ccccc2OC)C1` (stereo not given), 0.164%; to `Cn1nc(-c2ccccc2)c(CSc2cccc(Cl)c2)c1Cl`, 1.6%. Regarding `Nc1c(C(=O)O)cnn1-c1ccccc1`, the inhibition is 1.79%. To `Cc1cc(C)n(-c2nnc(N3CCN(c4ccccc4)CC3)nn2)n1` belongs -3.51%; to `COc1ccc(CCNCC(O)Cn2ccc3ccccc32)cc1OC` (stereo not given), -7.66%. For the molecule `Cc1nn(C)cc1N1C(=O)c2cccc3c(N)ccc(c23)C1=O`, the inhibition was 71% (active). As to `Cc1cccc(NS(=O)(=O)c2ccc(C)c(C(N)=O)c2)c1`, the inhibition was -6.17%. `O=C(CSc1n[nH]c(-c2cccs2)n1)N1CCCCC1`: the inhibition was -2.81%. As to `CCCCN(C(=O)C(CCSC)N1C(=O)c2ccccc2C1=O)c1c(N)n(CCC)c(=O)[nH]c1=O` (stereo not given), the inhibition was -8.81%. In the case of `Cc1onc(-c2ccc(Cl)cc2)c1-c1ccnn1S(=O)(=O)c1ccc(Cl)cc1`, the inhibition is -1.71%.

Take `COc1ccccc1NC(=O)CSc1nnc(Cn2nnc(-c3ccccc3)n2)n1-c1ccccc1`: the inhibition is 0.652%. Regarding `O=c1cnnc(Nc2ccccc2F)[nH]1`, the inhibition is -0.638%. As to `CCCCC(=O)Nc1ccc(C(=O)NCCCn2ccnc2)cc1`, the inhibition was -4.02%. Turning to `CC(=O)c1cc(C#N)c(SCC(=O)Nc2nccs2)nc1C`, the inhibition was -4.52%. For `Cc1ccc(-n2c(CNc3ccc(F)cc3)nnc2SCC(=O)N2CCOCC2)cc1`, the inhibition was -5.07%. In the case of `COc1ccccc1NC(=O)CCN1CCN(c2ccc(Cl)cc2)CC1`, the inhibition is 2.69%. Take `Cc1nonc1C1CCCN1Cc1nc(-c2ccc(F)cc2F)oc1C` (stereo not given): the inhibition is -5.07%. For `COc1ccc(OC)c2[nH]c(=O)c(CCNC(=O)C(=O)c3c[nH]c4ccccc34)cc12`, the inhibition is -5.41%. Regarding `O=C(Nc1ccccn1)C1CCN(S(=O)(=O)c2ccccc2)CC1`, the inhibition was -4.55%.

For `COC(=O)c1sc(N)c(C(=O)OC)c1COC(=O)CNS(=O)(=O)c1ccc(C)cc1`, the inhibition is 2.32%.

As to `O=C(Nc1cccc2c1N(C(=O)c1ccco1)CCC2)c1ccco1`, the inhibition was 0.867%. To `COCCCNC(=O)C1CCC(CNS(=O)(=O)c2ccc(OC)cc2)CC1` (stereo not given) belongs 0.471%; to `Cc1ccc(OC(=O)c2cncc(Br)c2)c(C)c1`, 5.58%; to `CCC1CCC2(CC1)NC(=O)N(CC(=O)Nc1ccc(OC)cc1)C2=O` (stereo not given), -5.89%. As for `O=C(CCc1ccccc1)NNC(=O)COc1ccc(Cl)cc1`, the inhibition was -4.48%. To `CN1C(=O)c2cccc3c(N)ccc(c23)C1=O` belongs 16.4% (active); to `CC1Cc2cc(/C(O)=C3\C(=O)C(=O)N(Cc4cccnc4)C3c3ccccc3F)ccc2O1` (stereo not given), -1.04%. For the molecule `CCCNc1c(N)c(=O)c1=O`, the inhibition was -1.65%.

As to `COc1cc(NC(=O)c2ccccc2NS(=O)(=O)c2ccc(Cl)s2)cc(OC)c1`, the inhibition was -7.91%. For `COc1cc(OC)c(S(=O)(=O)Nc2ccccc2C(=O)O)cc1S(=O)(=O)Nc1ccccc1C(=O)O`, the inhibition is 15.6% (active). As to `Cc1nnc(SC(C)C(=O)Nc2ccc(S(=O)(=O)NC3CCCCC3)cc2)s1` (stereo not given), the inhibition is -0.0585%. Regarding `O=C(NCc1ccncc1)C(=O)NCc1ccco1`, the inhibition was -3.77%. Consider `CC(C)=N/N=C1/NC(=O)C(Cc2ccccc2)S1` (stereo not given), for which the inhibition was -5.03%. To `COC(=O)Cc1c(-c2[nH]c3ccccc3c2CC(=O)OC)[nH]c2ccccc12` belongs -0.936%; to `CC(C)(C)N(Cc1ccccc1)C(=O)COC(=O)CCc1c[nH]c2ccccc12`, -5.52%; to `Oc1cccc(CCc2ccccn2)c1`, 1.31%.

On to `CC(C)(C)OC(=O)C[C@@H]1C/C=C\C[C@@H](CC(=O)N[C@@H](CO)Cc2ccccc2)C(=O)N2CCC[C@H]2COC1=O`, for which the inhibition is 5.12%. To `CCC1CCc2c(sc(NC(C)=O)c2C#N)C1` (stereo not given) belongs -1.96%; to `CCN(CC)CC(=O)Nc1nn(-c2ccccc2)nc1C(N)=O`, -0.843%. `COc1cccc(CC(=O)N2CCCC(CCC(=O)N3CCN(c4ccccn4)CC3)C2)c1` (stereo not given): the inhibition is 2.29%. Take `CCCC(NC(=O)c1ccccc1)c1nc2ccccc2n1Cc1ccc(C(=O)OC)o1` (stereo not given): the inhibition was -2.49%.

As for `CC(C)(C)c1ccc(CCC2OCC(CN3CCOCC3)O2)cc1` (stereo not given), the inhibition was 3.61%. Regarding `CCCN(CC(=O)Nc1ccccc1OC)C(=O)CCC(=O)c1ccc(F)cc1`, the inhibition was -3.76%. For `O=C(C1=C(O)C(=O)N(CCOCCO)C1c1ccccn1)c1cccs1` (stereo not given), the inhibition is 5.97%. On to `COCCOC(=O)c1sc(=S)n(CCOC)c1N`, for which the inhibition is -0.978%. On to `CCSc1nc(C)c(CCOc2cccc(C)c2)c(=O)[nH]1`, for which the inhibition is 1.88%.

Take `Cc1ccc2nc(NC(=O)C3CSC4(C)CCC(=O)N34)sc2c1` (stereo not given): the inhibition was -0.772%. To `Cc1ccccc1OCC(=O)NCC(=O)OCC(=O)c1ccc2ccccc2c1` belongs -0.965%; to `Brc1ccc(C2=CC(c3ccco3)n3ncnc3N2)cc1` (stereo not given), 36.1% (active).

As to `COc1ccccc1C(=O)NCCn1cc(SCC(=O)NCc2ccco2)c2ccccc21`, the inhibition was -4.2%.
